Measured values taken from PubChem BioAssay (NCI).
Values joined by “and” are separate entries in the source; they are usually repeats but may differ in a detail not shown here. Equal values may be shown once. About 83,000 compounds went through this panel and 20% of them were active in at least one assay; those are over-represented in the sample as a whole.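 In brief: 96-well plates, 48 h treatment, single concentration, percent growth endpoint.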 Active and inactive are the calls of the source. Rule for the calls: active = growth percent below 10; inactive = the rest.

System: MDA-MB-435 melanoma
Test: NCI-60 one-dose screen, 48 h (100 = growth as untreated, 0 = no growth, -100 = all killed)
Conditions: 10 µM unless noted

Compound | growth
O=C(/C=C/Nc1ccc(S(=O)(=O)Nc2ncccn2)cc1)c1ccc(N=Cc2c(O)[nH]c3ccccc23)cc1 | 100% (inactive)
CCCCCN1C(=O)/C(=c2\sc3n(c2=O)C2C(NN=3)N(CC)C(=O)N2CC)c2cccc(C)c21 (stereo unspecified) | -13.6% (active)
C#C[C@]1(O)CC[C@H]2[C@@H]3CC=C4c5sc(Nc6ncccc6C)nc5CC[C@]4(C)[C@H]3CC[C@@]21C | -39.3% (active)
O=C1CSC(c2cn(-c3ccccc3)nc2-c2ccc(Cl)cc2)N1c1ccccc1 (stereo unspecified) | 103% (inactive)
CC(=O)Nc1ccccc1-c1nc2ccccc2s1 | 98.8% (inactive)
O=C(/C=C/c1cccc(Br)c1)c1cccc(OCCCCOc2cccc(C(=O)/C=C/c3cccc(Br)c3)c2)c1 | 105% (inactive)
C/C(=C(\c1ccc(O)cc1)c1ccc(OCCN2CCCCCC2)cc1)c1ccc(Cl)cc1 | -73.9% (active)
Clc1ccc(CSc2nnc(-c3ccc(Cl)cc3)n2-c2ccccc2)cc1 | 90% (inactive)
O=C(CCCCCCNC(=O)C(O)(O)C(F)(F)F)Nc1nc2ccccc2s1 | 4.88% (active)
CC(C)NC(=O)c1cc(-c2ccc(NC(=O)Nc3ccc(F)c(C(F)(F)F)c3)cc2)nc2cccnc12 | 91.3% (inactive)
COc1ccc(-c2cnc(NC(=O)CCCCCCNC(=O)C(O)(O)C(F)(F)F)s2)cc1 | 5.55% (active)
C/C=C/CC(C)C(O)[C@H](NC(=O)[C@@H]1CCCN1C(=O)[C@](C)(CC)NC(=O)CCCCCCCCC)C(=O)N[C@@](C)(CC)C(=O)N[C@@H](CCC(N)=O)C(=O)N[C@H](CCC(N)=O)C(=O)NC(C)(C)C(=O)NC(C)(C)C(=O)N[C@@H](CCC(N)=O)C(=O)N[C@H](CC(C)C)C(=O)N[C@H](CO)CC(C)C (stereo partly specified) | 17.4% (inactive) and -95.1% (active)
CC1CC(=O)C2=C(C1)Nc1ccc(Br)cc1CC2c1c[nH]c2ccc(Br)cc12 (stereo unspecified) | -18.5% (active)
CC(C)(C)Nc1nc2c(OCCc3ccccc3)cccn2c1-c1cccc(Oc2ccccc2)c1 | 19.9% (inactive)
CCCC/C(=C\c1ccc(O)c(O)c1)C(=O)NC(Cc1ccccc1)C(=O)C(=O)NCCc1ccc(OC)cc1 (stereo unspecified) | 94.3% (inactive)
COC(=O)c1cccc(NC2=C(Cl)C(=O)c3nc(C)ccc3C2=O)c1 | -38.6% (active)

Compound | growth
NC1CC2(CCN(c3cnc(C(=O)Nc4cc(F)cc5cccnc45)cn3)CC2)C1 | 70.9% (inactive)
COC(=O)c1ccc(NC2=C(Cl)C(=O)c3nc(C)ccc3C2=O)cc1 | 60.6% (inactive)
CC(Nc1c(C#N)cnc2ccc(-c3cncc(-c4n[nH]c(=O)o4)c3)cc12)c1ccccc1 (stereo unspecified) | 24% (inactive)
CC(=O)OC[C@]12CC[C@@H](C(=O)/C=C/c3cccnc3)[C@@H]1[C@H]1CC[C@@H]3[C@@]4(C)CC[C@H](OC(C)=O)C(C)(C)[C@@H]4CC[C@@]3(C)[C@]1(C)CC2 | -1.17% (active)
CC(O)c1cccc(/C(N)=N/C(N)=N/c2nc3ccccc3s2)c1 (stereo unspecified) | 98% (inactive)
CC(C)=CCC[C@](C)(O)[C@H]1CC[C@]2(C)[C@@H]1CC[C@@H]1[C@@]3(C)CC[C@H](N)C(C)(C)[C@@H]3CC[C@]12C | 94.2% (inactive)
Cc1ccc2c(n1)C(=O)C(Cl)=C(Nc1cccc(C)c1C)C2=O | -86.5% (active)
C[C@]12CC[C@H]3[C@@H](CC=C4C[C@@H](O)CC[C@@]43C)[C@@H]1CC[C@@H]2[C@](C)(O)CCc1cccnc1 | 64% (inactive)
CN1CCN(c2ccc(Nc3nc(NCCCNS(=O)(=O)c4ccc(C(F)(F)F)cc4)c4sccc4n3)cc2)CC1 | -62.4% (active)
Cc1ccc2c(n1)C(=O)C(Cl)=C(Nc1cccc(C(F)(F)F)c1)C2=O | 71.3% (inactive)
O=C(CN1CCN(c2cc(=O)[nH]c3ccc(F)cc23)CC1)N(c1ccccc1)c1ccccc1 | 102% (inactive)
Cc1[nH]c(C(=O)Nc2ccc(C(N)=O)cc2N2CCOC(C)C2)c(Cl)c1Cl (stereo unspecified) | 96.1% (inactive)
CC1(C)CC[C@]2(C(=O)O)CC[C@]3(C)C(=CC[C@@H]4[C@@]5(C)CC[C@H](NOCCCN)C(C)(C)[C@@H]5CC[C@]43C)[C@@H]2C1 | 91.7% (inactive)
Cc1ccc2c(n1)C(=O)C(Cl)=C(Nc1ccc(C#N)cc1)C2=O | 99.5% (inactive)
CC(=O)Nc1nc(C)c(-c2csc(Nc3ccccc3)n2)s1 | 43.3% (inactive)
